# Screening data as filed in PubChem.
# Rows were chosen to be rich in hits. Some 0.7% of all compounds tested hit in one or more screens of this group.
# Vif-APOBEC3G blk – qHTS for Inhibitors of Vif-A3G Interactions: qHTS. DNA dC->dU-editing enzyme APOBEC-3G (Homo sapiens), Q9HC16. HeLa A3G-eYFP + Vif (tagged APOBEC3G with the HIV-1 protein that degrades it), YFP fluorescence, overnight. 0.076% of 410,000 active. Potency, µM (highest dose often 46.1 µM), usual class: inhibitors; further: nearly all actives have a fitted effect of over 60% in size
# Target sequence (Q9HC16 whole entry, looked up): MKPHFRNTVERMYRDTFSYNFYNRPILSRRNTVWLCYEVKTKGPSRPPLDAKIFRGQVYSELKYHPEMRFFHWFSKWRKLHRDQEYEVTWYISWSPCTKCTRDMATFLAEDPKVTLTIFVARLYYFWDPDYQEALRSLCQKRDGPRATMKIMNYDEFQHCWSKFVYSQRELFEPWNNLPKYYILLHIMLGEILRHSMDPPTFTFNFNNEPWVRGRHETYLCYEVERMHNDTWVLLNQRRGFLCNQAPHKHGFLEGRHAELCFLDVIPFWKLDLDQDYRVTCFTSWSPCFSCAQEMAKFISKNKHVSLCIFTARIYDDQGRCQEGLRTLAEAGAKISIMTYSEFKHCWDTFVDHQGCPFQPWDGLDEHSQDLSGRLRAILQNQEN
#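 Read-out is eYFP fluorescence (Ex 488/Em 500-530) from Vif-expressing HeLa A3G-eYFP cells; more signal means A3G escaped Vif-mediated degradation. Cells plated overnight, compound pinned in, incubated overnight at 37 deg C.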
# Vif-A3F inh – qHTS for Inhibitors of Vif-A3F Interactions: qHTS; 0.2% of 390,000 active; Potency, µM (top dose mostly 46.1 µM); HeLa A3F-eYFP + Vif (tagged APOBEC3F with the HIV-1 protein that degrades it), YFP fluorescence increase; further: nearly all actives have a fitted effect of over 65% in size
#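 HeLa cells stably expressing A3F-eYFP plus Vif, plated and incubated overnight at 37 deg C, then exposed to compounds overnight at 37 deg C. Blocked degradation read as raised yellow fluorescence (Ex 488/Em 500-530).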
# Epigenetic reg – Quantitative High-Throughput Screen for Regulators of Epigenetic Control. murine LDR cells, GFP reporter derepression, 30 h. Potency, µM (titrated, usually from 53.9 µM), most hits filed as activators. 0.2% of 280,000 active. AID 1865, 2009; further: nearly all actives have a fitted effect of over 60% in size
#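 Murine LDR cells bearing a silenced CMV-driven GFP reporter were exposed to compound for 30 h at 37 C. After PBS washes, GFP-positive cells (20-120 um objects) counted by laser-scanning microplate cytometry.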
# PINK1 modulator – A Quantitative High throughput Screen to Identify Chemical Modulators of PINK1 Expression | 0.2% of 410,000 active | Potency, µM (series often up to 76.6 µM), most hits filed as activators | PINK1 immunofluorescence, high-content cytometry, 24 h; active means well fitted activation curve with a large enough effect; inconclusive means small, poorly fitted or top-dose-only effect; cell line not stated here; further: nearly all actives have a fitted effect of over 65% in size
#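 A stable cell line was treated with compounds at 5 concentrations for 24 hours, with CCCP as control. PINK1 levels and mitochondrial localization were measured by immunofluorescence with mitochondrial, cell and nuclear markers after fixation, read by laser-scanning cytometry.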
# GLS inhibitor – qHTS for Inhibitors of Glutaminase (GLS); GLS enzymatic activity, qHTS titration; Potency, µM (series often up to 45.5 µM), hits mostly inhibitors; 0.21% of 410,000 active
#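 hKGA; 45 mM KH2PO4 pH 8.2 + 0.02% Tween-20; cpd via pin tool; 1 mM Gln soln; GluOx/HRP/Amplex Red; RT 30 min; fluor. t0 & final.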
# Hits are given with their value; . = inactive; ? = inconclusive; / = not tested or not shown; ! = repeats disagree. Unless noted, the call rests on the fitted dose curve; in most records, active means well fitted curve in the direction sought with a large enough effect; inconclusive means small, poorly fitted or top-dose-only effect, or another doubt; inactive means no such curve, though single readings can be large; an effect the other way counts as inactive or inconclusive.
SMILES,Vif-APOBEC3G blk,Vif-A3F inh,Epigenetic reg,PINK1 modulator,GLS inhibitor
CCN(CC)c1ccc(N=Cc2c(O)n(Cc3ccccc3)c(=O)[nH]c2=O)cc1,?,7.94µM!,12.6µM,.,.
CCCCCc1cc(O)c2c(c1)OC(C)(C)c1ccc(C)cc1-2,/,/,/,/,.
COc1cc(CC(C)N)c(OC)cc1C (stereo not drawn),/,/,/,/,.
O=C1NC(=O)N(c2ccccc2F)C(=O)/C1=C/c1ccc(Sc2nc3ccccc3[nH]2)o1,.,22.4µM,.,.,?
COc1ccc(-n2c(/C=C/c3ccc(O)c(OC)c3)nc3ccccc3c2=O)cc1,.,20µM,/,.,.
O=C(c1ccccc1)c1ccc(N=Nc2c(O)[nH]c(=O)[nH]c2=O)cc1,.,.,.,.,10µM
CCCc1nc2ccc(Br)cc2c(=O)n1-c1ccc([N+](=O)[O-])c(C(F)(F)F)c1,.,.,.,14.1µM,.
O=C1NC(=O)N(c2cccc(Cl)c2)C(=O)/C1=C\c1ccc(Sc2nc3ccccc3[nH]2)o1,.,?,.,.,.
COc1ccc(-c2cn(CCO)nc2-c2ccc(OC)cc2)cc1,.,.,/,.,?
ClCCN(CCCl)c1ccc(C=Cc2ccncn2)cc1,.,22.4µM,/,.,.
Nc1cccc2c(O)cccc12,.,.,/,.,12.6µM
CC(=O)C1=NOC(CNc2ncc(C(F)(F)F)cc2Cl)C1 (stereo not drawn),.,?,.,.,.
COc1ccccc1CNc1nc(NCc2ccccc2SC)c2sccc2n1,.,/,/,?,.
CN1C(=O)C(=Cc2ccc(N3CCCCC3)o2)C(=O)N(C)C1=S,?,3.98µM,.,.,.
Cc1cc(O)c2c(c1)C(=O)C13C(=C2O)C(=O)[C@H]2[C@@H](O)[C@@H]1[C@H]1[C@H](O)[C@@H]3C(=O)C3=C(O)c4c(O)cc(C)cc4C(=O)C312 (stereo partly drawn),?,?,/,28.2µM,.
Cc1cc(/C=C2\C(=O)NC(=O)N(c3ccc(Br)cc3)C2=O)c(C)n1-c1cc(C(=O)O)cc(C(=O)O)c1,.,.,/,.,10µM
O=C1NC(=O)N(c2ccc3c(c2)OCO3)C(=O)/C1=C\c1ccc(-c2ccccc2C(=O)O)o1,.,.,.,.,.
C[C@H]1CNC(=O)c2c(C(=O)N3CCN(C(=O)OC(C)(C)C)CC3)ncn21,.,/,/,?,.
CCN(CC)c1ccc(/C=C/[N+](=O)[O-])cc1,?,25.1µM,.,.,.
CC(C)(C)c1cc([N+](=O)[O-])cc(C(C)(C)C)c1O,.,.,.,5.01µM,.
Cc1c(N)nc([C@@H](CC(N)=O)NC[C@H](N)C(N)=O)nc1C(=O)N[C@H](C(=O)N[C@H](C)[C@H](O)[C@H](C)C(=O)N[C@@H](C(=O)NCCc1nc(-c2nc(C(=O)NCCC[S+](C)C)cs2)cs1)[C@H](C)O)[C@H](O[C@@H]1O[C@@H](CO)[C@@H](O)[C@H](O)[C@@H]1O[C@H]1O[C@H](CO)[C@H](O)[C@H](OC(N)=O)[C@@H]1O)c1cnc[nH]1,/,/,/,/,.
CCC(C)C(=O)c1c(O)c(C)c2oc3c(C)c(O)c(C(=O)C(C)CC)c(O)c3c2c1O (stereo not drawn),/,/,.,15.8µM,/
CN(C)[C@@H]1C(=O)C(C(N)=O)=C(O)[C@@]2(O)C(=O)C3=C(O)c4c(O)cccc4[C@@](C)(O)[C@H]3[C@H](O)[C@@H]12,?,.,.,.,7.08µM
Cc1ccc2c(c1)[C@]13CCCC[C@@H]1[C@@H](C2)N(C)CC3,/,/,/,/,.
CCCCC1(CCCC)C(=O)NC(=Nc2cccc(C)c2)NC1=O,.,.,.,15.8µM,.
SMILES,Vif-APOBEC3G blk,Vif-A3F inh,Epigenetic reg,PINK1 modulator,GLS inhibitor
O=C(O)c1cccc(N=Nc2c(O)[nH]c(=O)[nH]c2=O)c1,.,.,.,.,.
O=c1c(-c2ccccc2)c(O)c2ccccc2n1-c1ccccc1,.,.,/,.,.
COc1cccc(C(=O)C2CCCN(Cc3cccc(C)n3)C2)c1 (stereo not drawn),.,?,.,.,.
Oc1ccc(-[n+]2c(-c3ccccc3)cc(-c3ccccc3)cc2-c2ccccc2)cc1,.,.,/,?,.
CC1=C(O)C(=O)C=C2C1=CC=C1[C@]2(C)CC[C@@]2(C)C3C[C@](C)(C(=O)O)CC[C@@]3(C)CC[C@@]12C (stereo partly drawn),/,/,.,/,/
Clc1ccc(-c2csc3ncnc(Sc4nnnn4C4CC4)c23)cc1,?,/,/,.,/
O=C(O)c1cc(O)c(O)c(O)c1,/,/,.,/,10µM
COc1ccc(-[n+]2c(-c3ccccc3)cc(-c3ccccc3)cc2-c2ccccc2)cc1,.,.,/,15.8µM,.
O=c1c2ccccc2nc(/C=C/c2ccccc2O)n1-c1ccc(Br)cc1,.,10µM,?,.,.
Cc1ccc2oc(=O)c(-c3nc4ccc(C)cc4[nH]3)cc2c1,.,.,15.8µM,.,.
COc1cc(=O)n2c(c1C(=O)N(C)Cc1nonc1C)CCN(C(=O)C1C(C)(C)C1(C)C)CC2,/,/,/,.,/
O=C1NC(=O)N(c2ccc3c(c2)OCO3)C(=O)/C1=C/c1ccc(N2CCCCC2)o1,?,22.4µM,.,.,.
CC(C)[C@@]1(NC(=O)[C@@H]2C[C@@H]3c4cccc5[nH]cc(c45)C[C@H]3N(C)C2)O[C@@]2(O)[C@@H]3CCCN3C(=O)[C@H](Cc3ccccc3)N2C1=O,.,.,22.4µM!,.,.
Nc1ccc2c(c1)Cc1cc([N+](=O)[O-])ccc1-2,?,11.2µM,?,.,.
CCn1c(NN=O)nc2ccccc21,.,11.2µM,?,.,.
CCC(=O)O[C@@](Cc1ccccc1)(c1ccccc1)[C@H](C)CN(C)C,/,/,/,/,.
O=C1[O][Sb-]23[O]C(=O)C([O]2)C2[O][Sb-]4([O]C(=O)C([O]4)C1[O]3)[O]C2=O,/,/,/,/,.
NC(=O)c1cc([N+](=O)[O-])cc([N+](=O)[O-])c1,.,.,.,.,.
Cc1cccc(CN2CCCC(C(=O)c3cccc(OC(C)C)c3)C2)n1 (stereo not drawn),.,22.4µM,.,.,.
Cc1ccc(N2C(=O)/C(=C/c3ccc(CN(CCC#N)S(C)(=O)=O)o3)C(=O)NC2=S)cc1,.,.,.,.,11.2µM
CC(C)[C@@]1(NC(=O)[C@@H]2C[C@@H]3c4cccc5[nH]cc(c45)C[C@H]3N(C)C2)O[C@@]2(O)C3CCCN3C(=O)[C@H](Cc3ccccc3)N2C1=O (stereo partly drawn),/,/,.,/,/
ClCCN(CCCl)c1ccc(/C=C/c2ccnc3ccccc23)cc1,?,/,/,.,/
COc1ccc(C(=O)O)cc1OC,.,.,.,.,.
